In paper PMC7862700, “An all-to-all approach to the identification of sequence-specific readers for epigenetic DNA modifications on cytosine”:

Experiments:
Test in all cases: DAPPL (digital affinity profiling via proximity ligation, sequencing); 10 mM Tris-HCl pH 7.5, 50 mM NaCl, 1 mM DTT, 4% glycerol, room temperature, 30 min; GST-TFs on glutathione beads, 16-mer random dsDNA library, 0.1% formaldehyde crosslink after washing; high values mean tight binding
[1] = target: T1, FEV (Homo sapiens, UniProt Q99581 1-238); details: protein: recombinant; tags: N-terminal GST; dsDNA, one strand shown
T1 sequence: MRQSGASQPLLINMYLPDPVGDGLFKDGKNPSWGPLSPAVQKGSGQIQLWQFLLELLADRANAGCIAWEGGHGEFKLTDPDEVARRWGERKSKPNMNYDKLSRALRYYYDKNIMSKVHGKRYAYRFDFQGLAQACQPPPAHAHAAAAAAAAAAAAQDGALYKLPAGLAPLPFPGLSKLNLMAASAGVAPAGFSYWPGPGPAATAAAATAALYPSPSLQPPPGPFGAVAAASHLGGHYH
In short: (§1)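 In yeast, human transcription factors were expressed with a GST fusion, then pulled down on glutathione beads and given DNA barcodes. Pooled with a tag-only sample, they were exposed to 200 nmole of a 16-mer random double-stranded DNA library (Tris/NaCl/DTT/glycerol buffer, room temperature, 30 min), washed, crosslinked with 0.1% formaldehyde, proximity-ligated using BsaI/T4 ligase for 1 h at 37 °C, PCR-amplified and read on an Illumina NextSeq500. Each hexamer's frequency of reads for a factor, divided by the matching frequency for the tag-only sample, gives the binding signal.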

[2] = target: ETV5 (Homo sapiens, UniProt P41161 1-510); details: protein: recombinant; tags: N-terminal GST; dsDNA, one strand shown
Chain of ETV5 (P41161 whole entry): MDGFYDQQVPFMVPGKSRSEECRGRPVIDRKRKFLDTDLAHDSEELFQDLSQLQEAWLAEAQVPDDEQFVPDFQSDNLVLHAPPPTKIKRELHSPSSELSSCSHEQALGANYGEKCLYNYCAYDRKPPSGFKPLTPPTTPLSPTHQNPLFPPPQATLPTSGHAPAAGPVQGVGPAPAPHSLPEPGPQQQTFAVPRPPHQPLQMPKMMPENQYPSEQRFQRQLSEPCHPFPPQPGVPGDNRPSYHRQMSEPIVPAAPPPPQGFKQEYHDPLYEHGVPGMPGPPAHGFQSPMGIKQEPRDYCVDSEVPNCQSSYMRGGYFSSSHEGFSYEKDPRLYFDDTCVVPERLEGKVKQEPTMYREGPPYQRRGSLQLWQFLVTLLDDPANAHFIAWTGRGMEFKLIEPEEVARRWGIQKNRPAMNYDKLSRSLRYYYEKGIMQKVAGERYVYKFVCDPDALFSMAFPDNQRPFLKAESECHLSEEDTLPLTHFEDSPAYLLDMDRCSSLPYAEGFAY
In short: as §1

[3] = target: HSF1 (Homo sapiens, UniProt Q00613 1-529); details: protein: recombinant; tags: N-terminal GST; chain copies: 3; dsDNA, one strand shown
Chain of HSF1 (Q00613 whole entry): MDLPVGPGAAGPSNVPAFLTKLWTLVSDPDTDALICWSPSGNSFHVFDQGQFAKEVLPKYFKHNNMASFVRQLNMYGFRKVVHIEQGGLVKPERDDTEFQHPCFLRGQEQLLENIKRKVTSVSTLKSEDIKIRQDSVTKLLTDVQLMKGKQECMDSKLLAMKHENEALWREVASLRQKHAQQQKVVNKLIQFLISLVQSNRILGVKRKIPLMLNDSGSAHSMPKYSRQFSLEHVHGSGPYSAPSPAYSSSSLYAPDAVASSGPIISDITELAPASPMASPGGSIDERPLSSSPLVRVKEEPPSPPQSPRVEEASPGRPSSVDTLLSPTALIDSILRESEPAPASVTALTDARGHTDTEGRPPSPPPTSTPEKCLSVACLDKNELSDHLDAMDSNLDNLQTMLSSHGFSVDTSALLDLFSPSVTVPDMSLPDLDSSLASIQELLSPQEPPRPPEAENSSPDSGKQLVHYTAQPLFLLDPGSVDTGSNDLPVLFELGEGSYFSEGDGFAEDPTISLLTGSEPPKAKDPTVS
In short: as §1

[4] = target: T2, SPIC (Homo sapiens, UniProt Q8N5J4 1-248); details: protein: recombinant; tags: N-terminal GST; dsDNA, one strand shown
T2 sequence: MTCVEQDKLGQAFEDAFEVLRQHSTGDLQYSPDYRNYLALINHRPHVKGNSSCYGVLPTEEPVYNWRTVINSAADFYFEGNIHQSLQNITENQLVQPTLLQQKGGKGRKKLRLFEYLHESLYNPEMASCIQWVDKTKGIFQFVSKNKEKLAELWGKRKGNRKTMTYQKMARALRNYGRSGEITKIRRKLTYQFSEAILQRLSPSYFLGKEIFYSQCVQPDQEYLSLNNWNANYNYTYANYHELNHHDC
In short: as §1

[5] = target: ELF4 (Homo sapiens, UniProt Q99607 1-663); details: protein: recombinant; tags: N-terminal GST; dsDNA, one strand shown
Chain of ELF4 (Q99607 whole entry): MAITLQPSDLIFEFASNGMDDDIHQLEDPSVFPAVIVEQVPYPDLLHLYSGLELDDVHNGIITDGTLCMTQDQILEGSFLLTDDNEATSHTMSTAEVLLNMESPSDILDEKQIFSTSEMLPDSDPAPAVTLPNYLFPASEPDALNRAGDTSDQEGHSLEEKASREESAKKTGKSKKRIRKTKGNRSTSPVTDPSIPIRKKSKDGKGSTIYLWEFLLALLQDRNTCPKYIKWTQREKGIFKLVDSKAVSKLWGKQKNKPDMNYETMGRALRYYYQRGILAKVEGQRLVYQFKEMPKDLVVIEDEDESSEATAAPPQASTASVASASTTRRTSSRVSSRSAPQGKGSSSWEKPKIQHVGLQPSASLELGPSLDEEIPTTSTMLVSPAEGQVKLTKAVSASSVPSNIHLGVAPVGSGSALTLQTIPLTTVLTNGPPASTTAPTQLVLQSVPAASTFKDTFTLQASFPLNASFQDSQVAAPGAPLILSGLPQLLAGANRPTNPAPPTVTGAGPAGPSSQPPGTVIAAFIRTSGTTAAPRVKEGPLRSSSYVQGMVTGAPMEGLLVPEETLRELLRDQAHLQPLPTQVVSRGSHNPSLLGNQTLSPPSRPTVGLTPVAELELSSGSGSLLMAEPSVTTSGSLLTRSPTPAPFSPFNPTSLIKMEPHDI
In short: as §1

[6] = target: T3, ELK4 (Homo sapiens, UniProt P28324-2 1-405); details: protein: recombinant; tags: N-terminal GST; dsDNA, one strand shown
T3 sequence: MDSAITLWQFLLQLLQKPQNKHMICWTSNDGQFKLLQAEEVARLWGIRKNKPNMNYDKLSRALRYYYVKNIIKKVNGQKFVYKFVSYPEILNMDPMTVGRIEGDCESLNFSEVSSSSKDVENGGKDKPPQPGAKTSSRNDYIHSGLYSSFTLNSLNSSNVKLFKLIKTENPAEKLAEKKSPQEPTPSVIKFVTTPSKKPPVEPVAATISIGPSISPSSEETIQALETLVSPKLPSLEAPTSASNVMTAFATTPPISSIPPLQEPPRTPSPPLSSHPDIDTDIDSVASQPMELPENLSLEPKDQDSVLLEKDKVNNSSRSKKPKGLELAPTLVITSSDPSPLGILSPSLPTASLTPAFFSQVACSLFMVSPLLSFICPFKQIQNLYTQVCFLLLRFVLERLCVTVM
In short: as §1

[7] = target: T4, ETV2 (Homo sapiens, UniProt O00321 1-342); details: protein: recombinant; tags: N-terminal GST; dsDNA, one strand shown
T4 sequence: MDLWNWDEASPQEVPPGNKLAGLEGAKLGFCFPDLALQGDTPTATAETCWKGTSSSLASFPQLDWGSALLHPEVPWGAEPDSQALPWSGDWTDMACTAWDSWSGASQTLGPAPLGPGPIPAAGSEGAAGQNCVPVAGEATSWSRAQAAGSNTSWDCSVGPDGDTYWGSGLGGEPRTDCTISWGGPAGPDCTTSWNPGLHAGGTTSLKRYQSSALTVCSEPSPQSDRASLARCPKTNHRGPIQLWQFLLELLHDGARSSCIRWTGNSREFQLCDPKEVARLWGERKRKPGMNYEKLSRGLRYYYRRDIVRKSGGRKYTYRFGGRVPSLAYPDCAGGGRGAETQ
In short: as §1

[8] = target: T5, ELF3 (Homo sapiens, UniProt P78545 1-371); details: protein: recombinant; tags: N-terminal GST; dsDNA, one strand shown
T5 sequence: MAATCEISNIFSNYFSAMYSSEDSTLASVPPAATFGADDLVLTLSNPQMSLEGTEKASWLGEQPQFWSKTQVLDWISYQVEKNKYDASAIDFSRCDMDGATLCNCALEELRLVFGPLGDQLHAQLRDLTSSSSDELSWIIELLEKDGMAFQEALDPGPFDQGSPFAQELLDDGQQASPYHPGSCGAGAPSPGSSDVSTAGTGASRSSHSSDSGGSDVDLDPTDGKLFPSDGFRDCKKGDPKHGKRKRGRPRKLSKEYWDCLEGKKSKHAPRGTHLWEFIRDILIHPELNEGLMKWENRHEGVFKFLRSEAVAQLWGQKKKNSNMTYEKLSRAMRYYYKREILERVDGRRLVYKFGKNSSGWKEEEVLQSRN
In short: as §1

[9] = target: ETV1 (Homo sapiens, UniProt P50549 1-477); details: protein: recombinant; tags: N-terminal GST; dsDNA, one strand shown
Chain of ETV1 (P50549 whole entry): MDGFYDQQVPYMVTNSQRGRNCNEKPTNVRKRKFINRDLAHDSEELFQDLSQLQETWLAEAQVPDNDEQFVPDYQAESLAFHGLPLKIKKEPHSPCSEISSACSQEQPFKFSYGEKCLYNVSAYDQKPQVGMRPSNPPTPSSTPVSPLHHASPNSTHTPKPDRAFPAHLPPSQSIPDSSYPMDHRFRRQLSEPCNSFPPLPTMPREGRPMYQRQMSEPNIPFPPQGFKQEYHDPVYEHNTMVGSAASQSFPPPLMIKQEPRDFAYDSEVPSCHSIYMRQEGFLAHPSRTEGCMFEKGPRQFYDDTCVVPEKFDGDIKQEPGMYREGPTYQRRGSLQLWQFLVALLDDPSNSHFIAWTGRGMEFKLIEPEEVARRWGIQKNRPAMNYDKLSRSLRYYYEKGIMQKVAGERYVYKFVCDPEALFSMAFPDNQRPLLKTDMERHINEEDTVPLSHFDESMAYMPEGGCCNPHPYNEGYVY
In short: as §1

[10] = target: T6, ERF (Homo sapiens, UniProt P50548 1-548); details: protein: recombinant; tags: N-terminal GST; dsDNA, one strand shown
T6 sequence: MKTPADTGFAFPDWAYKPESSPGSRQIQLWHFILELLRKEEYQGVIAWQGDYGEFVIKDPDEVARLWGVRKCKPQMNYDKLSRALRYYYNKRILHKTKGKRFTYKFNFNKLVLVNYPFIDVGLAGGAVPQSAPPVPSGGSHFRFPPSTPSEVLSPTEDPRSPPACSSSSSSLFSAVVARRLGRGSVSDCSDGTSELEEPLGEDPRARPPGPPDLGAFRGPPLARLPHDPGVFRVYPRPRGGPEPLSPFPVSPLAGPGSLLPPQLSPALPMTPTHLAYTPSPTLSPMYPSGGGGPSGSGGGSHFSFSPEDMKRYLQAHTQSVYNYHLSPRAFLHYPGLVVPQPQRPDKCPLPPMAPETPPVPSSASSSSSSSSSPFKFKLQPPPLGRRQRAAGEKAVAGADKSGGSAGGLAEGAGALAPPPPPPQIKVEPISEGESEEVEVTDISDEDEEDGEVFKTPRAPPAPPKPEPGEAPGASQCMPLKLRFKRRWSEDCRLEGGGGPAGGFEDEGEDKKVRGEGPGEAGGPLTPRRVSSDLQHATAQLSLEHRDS
In short: as §1

[11] = target: T7, ETV3L (Homo sapiens, UniProt Q6ZN32 1-361); details: protein: recombinant; tags: N-terminal GST; dsDNA, one strand shown
T7 sequence: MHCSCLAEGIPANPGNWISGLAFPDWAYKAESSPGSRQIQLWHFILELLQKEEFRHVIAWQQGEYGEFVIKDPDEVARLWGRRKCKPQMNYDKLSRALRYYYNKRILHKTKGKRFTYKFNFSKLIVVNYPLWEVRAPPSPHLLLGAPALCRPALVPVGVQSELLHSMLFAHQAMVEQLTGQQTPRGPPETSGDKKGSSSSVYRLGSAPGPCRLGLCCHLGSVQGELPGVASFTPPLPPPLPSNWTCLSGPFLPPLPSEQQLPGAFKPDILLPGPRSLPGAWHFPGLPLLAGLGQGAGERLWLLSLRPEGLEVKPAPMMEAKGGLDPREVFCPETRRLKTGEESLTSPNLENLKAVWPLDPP
In short: as §1

[12] = target: T8, ETS2 (Homo sapiens, UniProt P15036 1-469); details: protein: recombinant; tags: N-terminal GST; dsDNA, one strand shown
T8 sequence: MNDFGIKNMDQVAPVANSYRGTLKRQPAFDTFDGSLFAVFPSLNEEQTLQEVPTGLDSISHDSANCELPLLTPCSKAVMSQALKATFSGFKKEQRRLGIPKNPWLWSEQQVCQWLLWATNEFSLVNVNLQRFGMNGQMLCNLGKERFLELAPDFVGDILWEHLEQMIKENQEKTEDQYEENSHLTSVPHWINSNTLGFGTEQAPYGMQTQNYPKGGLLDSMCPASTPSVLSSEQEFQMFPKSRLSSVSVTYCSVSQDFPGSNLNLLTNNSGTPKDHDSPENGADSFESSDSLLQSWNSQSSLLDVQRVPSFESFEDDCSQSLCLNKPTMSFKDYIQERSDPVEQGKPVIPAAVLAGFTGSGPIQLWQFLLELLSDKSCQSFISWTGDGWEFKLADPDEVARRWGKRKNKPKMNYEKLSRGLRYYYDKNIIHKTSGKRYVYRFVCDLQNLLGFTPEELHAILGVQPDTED
In short: as §1

[13] = target: T9, SPDEF (Homo sapiens, UniProt O95238 1-335); details: protein: recombinant; tags: N-terminal GST; dsDNA, one strand shown
T9 sequence: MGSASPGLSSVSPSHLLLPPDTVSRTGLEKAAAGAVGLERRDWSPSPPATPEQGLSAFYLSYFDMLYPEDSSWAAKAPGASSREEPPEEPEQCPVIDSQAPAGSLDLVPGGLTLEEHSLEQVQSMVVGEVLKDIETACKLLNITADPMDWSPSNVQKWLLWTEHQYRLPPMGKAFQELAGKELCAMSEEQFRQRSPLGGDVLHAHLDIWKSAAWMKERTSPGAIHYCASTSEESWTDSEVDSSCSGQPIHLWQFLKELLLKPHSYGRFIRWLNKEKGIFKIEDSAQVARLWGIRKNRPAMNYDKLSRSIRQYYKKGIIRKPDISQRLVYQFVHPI
In short: as §1

[14] = target: T10, ETV7 (Homo sapiens, UniProt Q9Y603 1-341); details: protein: recombinant; tags: N-terminal GST; dsDNA, one strand shown
T10 sequence: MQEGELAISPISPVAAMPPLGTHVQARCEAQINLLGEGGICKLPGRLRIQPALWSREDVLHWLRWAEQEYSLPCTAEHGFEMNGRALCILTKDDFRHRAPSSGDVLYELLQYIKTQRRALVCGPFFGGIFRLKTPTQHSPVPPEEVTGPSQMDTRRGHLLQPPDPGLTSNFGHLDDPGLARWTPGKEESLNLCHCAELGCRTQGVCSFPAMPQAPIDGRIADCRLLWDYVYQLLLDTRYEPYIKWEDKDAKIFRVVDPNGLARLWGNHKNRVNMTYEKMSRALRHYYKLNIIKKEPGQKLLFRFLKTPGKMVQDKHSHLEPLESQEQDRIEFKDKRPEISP
In short: as §1

[15] = target: T11, ELF5 (Homo sapiens, UniProt Q9UKW6-2 1-255); details: protein: recombinant; tags: N-terminal GST; dsDNA, one strand shown
T11 sequence: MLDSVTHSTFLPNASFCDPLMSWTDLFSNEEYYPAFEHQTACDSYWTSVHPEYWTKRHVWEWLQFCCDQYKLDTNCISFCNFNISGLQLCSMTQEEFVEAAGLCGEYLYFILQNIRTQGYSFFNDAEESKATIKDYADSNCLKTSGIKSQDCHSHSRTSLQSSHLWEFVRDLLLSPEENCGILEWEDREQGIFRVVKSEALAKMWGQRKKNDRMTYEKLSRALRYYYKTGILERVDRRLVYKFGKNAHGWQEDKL
In short: as §1

[16] = target: T12, ETV3 (Homo sapiens, UniProt P41162-2 1-143); details: protein: recombinant; tags: N-terminal GST; dsDNA, one strand shown
T12 sequence: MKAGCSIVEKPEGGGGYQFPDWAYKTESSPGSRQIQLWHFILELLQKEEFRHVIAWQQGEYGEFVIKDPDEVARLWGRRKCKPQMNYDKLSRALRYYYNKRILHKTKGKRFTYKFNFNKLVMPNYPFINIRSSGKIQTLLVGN
In short: as §1

[17] = target: ETV6 (Homo sapiens, UniProt P41212 1-452); details: protein: recombinant; tags: N-terminal GST; dsDNA, one strand shown
Chain of ETV6 (P41212 whole entry): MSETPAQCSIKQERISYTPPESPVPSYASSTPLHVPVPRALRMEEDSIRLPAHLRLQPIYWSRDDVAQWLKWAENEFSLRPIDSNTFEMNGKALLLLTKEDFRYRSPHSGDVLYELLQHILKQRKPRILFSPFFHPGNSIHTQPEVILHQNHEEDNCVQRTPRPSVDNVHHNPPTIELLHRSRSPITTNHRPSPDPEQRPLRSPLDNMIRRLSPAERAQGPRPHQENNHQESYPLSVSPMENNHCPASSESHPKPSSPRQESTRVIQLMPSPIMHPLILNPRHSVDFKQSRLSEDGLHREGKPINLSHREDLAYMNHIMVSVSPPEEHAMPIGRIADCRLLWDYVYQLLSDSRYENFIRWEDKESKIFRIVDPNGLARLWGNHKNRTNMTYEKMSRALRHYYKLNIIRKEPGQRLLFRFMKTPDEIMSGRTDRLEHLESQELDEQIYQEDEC
In short: as §1

Row | Sequence | binding signal [1] | binding signal [2] | binding signal [3] | binding signal [4] | binding signal [5] | binding signal [6] | binding signal [7] | binding signal [8] | binding signal [9] | binding signal [10] | binding signal [11] | binding signal [12] | binding signal [13] | binding signal [14] | binding signal [15] | binding signal [16] | binding signal [17]
1 | GGAAAT | 4 fold enrichment (6-mer frequency, TF over GST control) | 3.05 fold enrichment (6-mer frequency, TF over GST control) | 1.29 fold enrichment (6-mer frequency, TF over GST control) | 2.47 fold enrichment (6-mer frequency, TF over GST control) | 2.4 fold enrichment (6-mer frequency, TF over GST control) | 2.13 fold enrichment (6-mer frequency, TF over GST control) | 2.4 fold enrichment (6-mer frequency, TF over GST control) | 2.74 fold enrichment (6-mer frequency, TF over GST control) | 2.69 fold enrichment (6-mer frequency, TF over GST control) | 2.42 fold enrichment (6-mer frequency, TF over GST control) | 2.66 fold enrichment (6-mer frequency, TF over GST control) | 2.75 fold enrichment (6-mer frequency, TF over GST control) | 2.56 fold enrichment (6-mer frequency, TF over GST control) | 2.56 fold enrichment (6-mer frequency, TF over GST control) | 3.68 fold enrichment (6-mer frequency, TF over GST control) | 2.88 fold enrichment (6-mer frequency, TF over GST control) | 3.32 fold enrichment (6-mer frequency, TF over GST control)
2 | ACGAAC | 1.15 fold enrichment (6-mer frequency, TF over GST control) | 1.22 fold enrichment (6-mer frequency, TF over GST control) | 1.19 fold enrichment (6-mer frequency, TF over GST control) | 1.07 fold enrichment (6-mer frequency, TF over GST control) | 1.22 fold enrichment (6-mer frequency, TF over GST control) | 1.18 fold enrichment (6-mer frequency, TF over GST control) | 1.18 fold enrichment (6-mer frequency, TF over GST control) | 1.22 fold enrichment (6-mer frequency, TF over GST control) | 1.09 fold enrichment (6-mer frequency, TF over GST control) | 1.05 fold enrichment (6-mer frequency, TF over GST control) | 1.07 fold enrichment (6-mer frequency, TF over GST control) | 1.22 fold enrichment (6-mer frequency, TF over GST control) | 1.13 fold enrichment (6-mer frequency, TF over GST control) | 1.21 fold enrichment (6-mer frequency, TF over GST control) | 1.09 fold enrichment (6-mer frequency, TF over GST control) | 1.04 fold enrichment (6-mer frequency, TF over GST control) | 1.1 fold enrichment (6-mer frequency, TF over GST control)
